697 NFkB inh = lowers PMA/ionomycin-induced NF-kB signal in 697 B cells | 330,000 tested, 0.33% active | 697 B-cell NF-kB luciferase reporter, 16 h | inhibition, % at 4 µM; in the data active = inhibition above about 35%
Jurkat NFkB inh = lowers PMA/ionomycin-induced NF-kB signal in Jurkat cells. PMA/ionomycin-induced NF-kB luciferase reporter, luminescence. inhibition, % at 4 µM. 330,000 tested, 0.53% active; in the data active = inhibition above about 50%
Gli-Sufu antag = antagonists of Gli-Sufu signaling; Sufu-KO-LIGHT fibroblasts, Gli luciferase reporter luminescence; inhibition, % at 5 µM; 340,000 tested, 0.74% active;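 active = inhibition above about 55%, limit read from the data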;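 also: 0% = DMSO-treated cells and 100% = wells with medium but no cells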
NR2F2 inh = blocks human COUP-TFII nuclear receptor; P24468; HEK293T NGFI-A luciferase reporter, luminescence; inhibition, % at 8.6 µM; 370,000 tested, 0.7% active;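 active = inhibition above a per-plate cutoff, mean inhibition of test wells between control levels plus 3 SD, cut at about 38% in these data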;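 also: cells cotransfected with COUP-TFII expression vector driving the NGFI-A reporter; 0% = median of COUP-TF2 test wells and 100% = reporter-only cells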
Target sequence (P24468 whole entry, looked up): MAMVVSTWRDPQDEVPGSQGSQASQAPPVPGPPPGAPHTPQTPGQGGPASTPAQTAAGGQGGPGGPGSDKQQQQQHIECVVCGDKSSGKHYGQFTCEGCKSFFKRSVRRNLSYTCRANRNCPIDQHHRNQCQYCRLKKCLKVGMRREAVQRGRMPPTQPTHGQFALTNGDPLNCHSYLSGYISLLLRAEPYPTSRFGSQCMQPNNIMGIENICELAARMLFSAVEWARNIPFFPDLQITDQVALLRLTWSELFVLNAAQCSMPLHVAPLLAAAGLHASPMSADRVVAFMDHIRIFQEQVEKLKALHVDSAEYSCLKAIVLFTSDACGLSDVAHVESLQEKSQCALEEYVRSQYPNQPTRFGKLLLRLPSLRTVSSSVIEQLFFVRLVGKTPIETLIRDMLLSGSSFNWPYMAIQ
TAG inh = reduces triacylglycerol accumulation in H9c2 cells. inhibition, % at 12.5 µM. 230,000 tested, 0.66% active. Nile Red lipid (TAG) fluorescence; cells loaded with 200 µM oleic acid;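 active = pattern-corrected inhibition of lipid staining of at least 50% with the nuclear-stain viability signal not falling by more than 50%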;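 also: 0% = DMSO wells and 100% = triacsin C control wells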
Cardio protect = myocardial damage modulation in H9c2 cells; H9c2 cardiomyocytes, H2O2 injury protection, ATPLite, 2 h; protection from H2O2 cell death, % at 20 µM; 360,000 tested, 0.63% active; AID 588492;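 active = compounds giving at least 50% protection of heart cells from peroxide-induced death in the single-dose screen, raw or plate-pattern-corrected value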;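 also: 0% = DMSO wells with peroxide and 100% = DMSO wells without peroxide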
VP16 Luc counter = counter-screen for COUP-TFII antagonists: inhibitors of VP16. inhibition, % at 8.5 µM. 2,500 tested, 25% active. HEK293 Gal4-VP16 luciferase reporter, luminescence. shares compounds with NR2F2 inh; in the data active = inhibition above about 13%
COUP-TFII conf = confirmation of human COUP-TFII (NR2F2) inhibitors. shares compounds with NR2F2 inh. HEK293 NGFI-A luciferase reporter, luminescence. inhibition, % at 8.5 µM. 2,500 tested, 45% active. AID 687008;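 active = mean inhibition over three repeats above a set limit taken from the earlier primary screen, cut at about 38% in these data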;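 also: 100% = cells given the luciferase reporter alone without the COUP-TF2 vector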
An asterisk follows results filed as active; . = no result given. Only some compounds are listed: those with a hit (about 2.6% of all), similar ones and a draw of the others.

SMILES	697 NFkB inh	Jurkat NFkB inh	Gli-Sufu antag	NR2F2 inh	TAG inh	Cardio protect	VP16 Luc counter	COUP-TFII conf
OC(c1ccc(F)cc1)c1nc(-c2ccncc2)cs1 (stereo not drawn)	.	.	.	42*	-35	-28	-1	23
O=C(NCCc1ccccc1)OCc1cn(Cc2ccccc2C(F)(F)F)nn1	.	.	.	-14	.	.	.	.
COc1cc(C(CC(=O)N2CCCC2)c2c(OC)cc(OC)c3ccc(=O)oc23)cc(OC)c1OC (stereo not drawn)	20	18	2	-1	.	5	.	.
Cc1c(CCC(=O)N[C@@H](CC(C)C)C(=O)O)c(=O)oc2cc3oc4c(c3cc12)CCCC4	30	-11	13	46*	.	7	21*	26
Cc1nc2ccccn2c1-c1csc(NCc2ccco2)n1	-29	11	24	10	-19	-18	.	.
C=C(C)COc1ccc(-c2[nH]ncc2-c2ccc(OC)cc2)c(O)c1	-4	10	-7	30	-2	-10	.	.
COc1ccc(Cn2cc(COC(=O)Nc3ccc(F)cc3)nn2)cc1	.	.	.	-17	.	.	.	.
Cc1ccc(NC(=O)C2CCN(S(=O)(=O)c3ccc4c(c3)NC(=O)C(C)S4)CC2)cc1Cl (stereo not drawn)	-8	21	60*	64*	.	-19	13	47*
CCCn1c(NC(=O)c2ccc(Cl)c(S(=O)(=O)N3CCCC3)c2)nc2ccccc21	-8	6	-2	44*	-26	61*	-8	15
Cc1ccc(NC(=O)Cc2cccc(OC(F)F)c2)c(S(=O)(=O)N2CCOCC2)c1	.	.	.	-5	.	.	.	.
Cc1cc(N2CCN(S(=O)(=O)c3ccc(Cl)cc3)CC2)c2ccccc2n1	-80	16	33	41*	.	-19	-1	14
CCSc1nnc([C@@H](NC(=O)OC(C)(C)C)C(C)C)o1	-10	11	9	15	12	-1	.	.
CC(=O)Nc1nonc1-c1nc2ccccc2n1Cc1ccccc1	-11	13	11	-19	-25	-2	.	.
CCc1ccc(-c2nnn(CCC#N)n2)cc1	-2	-19	-19	-8	-1	-4	.	.
Cc1ccc(S(=O)(=O)n2ccc(-c3c(-c4ccc(F)cc4)noc3C)n2)cc1	.	.	.	18	.	.	.	.
COc1ccc(OC)c(S(=O)(=O)n2c(CN3CCOCC3)nc3ccccc32)c1	.	.	.	-9	.	.	.	.
O=c1c(O)c(-c2ccccc2)oc2ccccc12	.	.	-9	-2	.	17	.	.
COc1ccc(CNC(=O)c2cccc3c(-c4cccc(C(N)=O)c4)coc23)cc1OC	.	.	.	86*	-22	-8	-1	73*
COCC1CCCN(C(=O)c2cc(COc3ccc4ncccc4c3)on2)C1 (stereo not drawn)	16	47	56*	67*	-19	-14	-4	60*
CCN(C(=O)C1CCN(c2nc(-c3ccc(OC)cc3)no2)CC1)c1ccc(OC)cc1	-31	23	24	52*	-26	-32	-1	30
Cc1ccc(S(=O)(=O)N2CCOCC2)cc1C(=O)Nc1ccc(N2CCCCCC2)cc1	-67	2	43	40*	-42	-14	-33	14
CCOC(=O)c1[nH]c(C)c(C(=O)Nc2ccc(C)c(Cl)c2)c1C	5	-12	-9	-45	.	-2	.	.
CN(C(=O)C(C)(C)C)c1ccc(OCC(=O)N2CCc3ccccc3C2)cc1	-18	33	21	48*	.	-10	11	48*
Cc1cc(NC(=O)C(C)C)ncc1NC(=O)c1ccccn1	-28	-36	-10	-6	-9	2	.	.
CC(C)C(Sc1nc(-c2ccccc2)cc(-c2ccccc2)c1C#N)C(=O)O (stereo not drawn)	3	6	-2	38*	1	-7	2	6
SMILES	697 NFkB inh	Jurkat NFkB inh	Gli-Sufu antag	NR2F2 inh	TAG inh	Cardio protect	VP16 Luc counter	COUP-TFII conf
O=C(O)c1cccc(CSc2nnc(COc3ccccc3)o2)c1	17	2	10	41*	-12	3	35*	18
CC(=O)c1ccc(NC(=O)CSc2nc3nn(-c4ccccc4)c(=O)c-3c3n2CCCCC3)cc1	.	.	8	-4	17	30	.	.
COc1cccc2sc(NN)nc12	-7	-18	-4	4	20	0	.	.
COc1cc(SC)ccc1C(=O)Nc1ncc(C)s1	-134	-67	18	48*	6	-27	-9	5
CC(C)(C)OC(=O)N1CCC2CCN(S(C)(=O)=O)CC21 (stereo not drawn)	.	.	.	7	.	.	.	.
COC(=O)[C@]12C[C@H](CC(=O)NCCC(C)C)C(=O)N(Cc3ccc4c(c3)OCO4)C1=C[C@H](C(C)(C)C)O[C@@H]2C	.	.	.	18	.	.	.	.
CN(C)S(=O)(=O)c1cccc(NC(=O)CNc2cccc(S(=O)(=O)N3CCCCC3)c2)c1	.	.	.	45*	-16	-24	3	20
Nc1ccc(-c2cc3ccccc3c(=O)o2)cc1	26	-46	31	73*	4	-14	42*	34
O=C(Nc1ccc(-c2nc3ccccc3[nH]2)cc1)c1ccco1	-101	-135	-1	.	.	-11	.	.
COC(=O)[C@]12C[C@H](CC(=O)NCCc3ccccc3OC)C(=O)N(CCC3=CCCCC3)C1=C[C@H](COCc1ccccc1)O[C@@H]2C	.	.	.	-4	.	.	.	.
CC(C)(C)c1ccc(-c2nnc(SCC(=O)Nc3ccc(S(=O)(=O)Nc4nccs4)cc3)n2-c2ccc(Cl)cc2)cc1	.	.	.	20	.	.	.	.
COC(=O)C1CN(CCc2ccccc2)CCS(=O)(=O)N1Cc1ccc(C)cc1 (stereo not drawn)	.	.	.	9	.	.	.	.
Cc1sc2nc(SCC(=O)c3ccc(O)c(O)c3)n(C)c(=O)c2c1C	.	.	.	-6	.	.	.	.
COC(=O)C1CN(Cc2cn(CCC3OCCO3)nn2)CCS(=O)(=O)N1Cc1ccc(OC)cc1 (stereo not drawn)	.	.	.	-7	.	.	.	.
COCc1cc(N2CCNC[C@@H]2C)ccc1N1CCN(Cc2ccccc2)[C@H](C)C1	.	.	.	17	.	.	.	.
Nc1[nH]c(C(=O)c2ccccc2)c(-c2ccc3ccccc3c2)c1C(=O)NCCc1ccc(Cl)cc1	.	.	.	12	.	.	.	.
O=C(Nc1ccccn1)c1ccc(Cl)c(S(=O)(=O)N2CCc3ccccc32)c1	-53	3	3	45*	7	-8	-3	22
CCCNC(=O)c1cc(S(=O)(=O)N2CCc3ccccc32)cn1C	-17	20	14	44*	-5	-31	-5	26
CC(C)(C)[C@H]1C=C(C(=O)Nc2ccccc2)O[C@@H](OCCCCO)C1	-49	-51	-9	63*	.	-2	-28	16

From PubChem
